MOR-DOR inv ag – inverse agonists of human mu-delta opioid receptor heterodimerization | P35372+P41143 | inhibition, % at 9.3 µM | cell-based MOR-DOR heterodimer luminescence, inverse agonism | AID 504357 | 340,000 compounds, 0.21% hits; in the data active = inhibition above about 22%, passing the limit was not always enough;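 note: 0% = cells with DMSO and 100% = wells without cells with DMSO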
Target sequence (P35372 whole entry, looked up): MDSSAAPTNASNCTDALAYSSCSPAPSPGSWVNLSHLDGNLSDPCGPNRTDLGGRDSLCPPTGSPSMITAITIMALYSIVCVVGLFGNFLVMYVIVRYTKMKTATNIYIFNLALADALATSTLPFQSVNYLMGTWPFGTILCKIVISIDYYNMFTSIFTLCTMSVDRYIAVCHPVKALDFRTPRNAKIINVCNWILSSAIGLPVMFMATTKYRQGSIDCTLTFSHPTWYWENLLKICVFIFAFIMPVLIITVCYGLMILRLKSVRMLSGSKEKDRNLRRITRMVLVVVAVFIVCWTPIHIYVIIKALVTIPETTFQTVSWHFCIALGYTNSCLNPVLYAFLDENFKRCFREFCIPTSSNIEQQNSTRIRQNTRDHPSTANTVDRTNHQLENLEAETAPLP
Target sequence (P41143 whole entry, looked up): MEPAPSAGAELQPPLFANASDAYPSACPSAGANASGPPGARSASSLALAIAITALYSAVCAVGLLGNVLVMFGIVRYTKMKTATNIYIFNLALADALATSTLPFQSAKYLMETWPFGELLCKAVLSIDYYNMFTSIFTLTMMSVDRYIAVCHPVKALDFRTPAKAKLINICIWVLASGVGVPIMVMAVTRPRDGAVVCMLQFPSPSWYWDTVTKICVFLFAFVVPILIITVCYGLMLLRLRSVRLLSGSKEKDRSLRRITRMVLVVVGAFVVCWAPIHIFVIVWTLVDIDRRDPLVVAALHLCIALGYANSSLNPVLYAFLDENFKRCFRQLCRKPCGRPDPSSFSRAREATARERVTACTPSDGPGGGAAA
OPRM1-OPRD1 ag – OPRM1-OPRD1 heterodimerization agonism; cells, luminescence; activation, % at 9.3 µM; 340,000 compounds, 0.3% hits; in the data active = activation above about 18%;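 note: 0% = vehicle-treated cells and 100% = reference agonist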
HTR5A inv ctr – inverse agonist of human HTR5A in OPRM1-OPRD1 counter-screen. P47898. HTR5A cell line, luminescence, inverse agonism. inhibition, % at 9.3 µM. 340,000 compounds, 0.083% hits. AID 504634; in the data active = inhibition mostly above about 23%, no sharp cut-off; inactive = mostly below about 18%;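 note: 0% = cells with DMSO and 100% = no-cell wells with DMSO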
HTR5A ag ctr – activates human HTR5A in OPRM1-OPRD1 agonist counter-screen. P47898. HTR5A agonist assay, luminescence, cell-based. activation, % at 9.3 µM. 340,000 compounds, 0.61% hits. AID 504692; in the data active = activation mostly above about 9.5%, no sharp cut-off; inactive = mostly below about 7.6%;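 note: 0% = cells with vehicle only and 100% = reference agonist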
MOR-DOR inv conf – confirmation of human OPRM1-OPRD1 heterodimerization inverse agonists; shares compounds with MOR-DOR inv ag; inhibition, % at 9.3 µM; cells expressing OPRM1/OPRD1 heterodimer, luminescence; 580 compounds, 20% hits; AID 504900; in the data active = inhibition above about 32%;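 note: 0% = cells with DMSO and 100% = wells lacking cells with DMSO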
HTR5A inv ctr2 – HTR5A inverse agonism, opioid heterodimer counter-screen; shares compounds with MOR-DOR inv ag; HTR5A-expressing cells, luminescence; inhibition, % at 9.3 µM; 580 tested, under 10 active; AID 504914; call rule not given here;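 note: 0% = cells with DMSO and 100% = no-cell wells with DMSO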
Numbers without * were called inactive; i = inactive; nt = no result given. Rows were chosen to be rich in hits. Some 1.1% of all compounds tested hit in one or more screens of this group.

SMILES	MOR-DOR inv ag	OPRM1-OPRD1 ag	HTR5A inv ctr	HTR5A ag ctr	MOR-DOR inv conf	HTR5A inv ctr2
Cc1ccc2c(c1)C(=O)C(=O)N2CCOc1ccccc1	37.7*	-7.6	4.8	-1.6	-5.6	-1.3
Cn1c(NNC(=O)c2ccccc2F)cc(=O)n(C)c1=O	22.6	-4.4	25.5	0.2	nt	nt
NC(=O)c1cc([N+](=O)[O-])ccc1NCc1ccc(O)cc1	2.2	-0.4	-17.1	-4.4	nt	nt
COc1ccc(N2COC3c4cccc5cccc(c45)C32)cc1 (configuration not stated)	49.8*	-9.3	9.2	-3.6	-267.1	-58.0
COCCCNc1oc(/C=C/c2ccccc2)nc1C#N	4.8	-1.0	2.8	-0.8	nt	nt
Cc1ccc(C(=O)O/N=C2\CCCc3ccccc32)cc1	-16.8	3.7	-23.1	8.6	nt	nt
O=C(Nc1ccc(Br)cc1)N1CCCCCCC1	33.1*	-5.8	6.3	1.9	-67.7	-18.4
Cc1cc(Br)ccc1S(=O)(=O)NCc1ccccc1	-24.9	4.5	7.1	-0.4	nt	nt
CC1CCCCC12NC(=O)N(CC(=O)Nc1ccc3[nH]c(=O)[nH]c3c1)C2=O (configuration not stated)	3.9	-0.6	-16.2	6.2	nt	nt
Nc1nonc1-n1nnc(C(=O)N/N=C/c2ccc(Br)cc2)c1-c1ccc2c(c1)OCO2	0.1	0.0	-22.8	2.0	nt	nt
CC(C)CNS(=O)(=O)c1ccc(CCC(=O)Nc2cc(Cl)ccc2Oc2ccccc2)cc1	-15.1	2.6	-16.6	5.7	nt	nt
O=C1CSC(=S)N1Cc1cccs1	-7.2	1.4	-2.9	0.7	nt	nt
CCOc1ncccc1C(=O)NCCN1C(=O)S/C(=C/c2cccs2)C1=O	-28.2	3.9	6.5	-2.3	nt	nt
Cc1ccc(-c2noc(CCCC(=O)NC3CCCC3)n2)cc1	-10.8	1.5	-23.1	6.0	nt	nt
Cc1ccc2[nH]c(O)c(N=Nc3ccccc3C)c2c1	31.7*	-5.0	1.5	3.1	3.8	4.0
O=C(O)CC(Cc1ccc(Br)cc1)C(=O)Nc1ccccc1 (configuration not stated)	4.5	-1.0	0.6	-0.2	nt	nt
CC(=O)NC(=S)NNC(=O)CCc1ccccc1	24.5	-5.3	7.2	-2.6	nt	nt
Cc1ccsc1C(=O)N1CCCC(CCC(=O)N2CCN(c3ccccn3)CC2)C1 (configuration not stated)	13.4	-2.7	4.9	4.0	nt	nt
CC(=O)NC(=S)Nc1ccccc1C(=O)Nc1ccccc1	27.5*	-5.0	-24.4	-2.2	7.4	-2.1
Cc1nc(CN2CCN(S(=O)(=O)c3c(Cl)cc(Br)cc3Cl)CC2)cs1	-8.8	1.4	2.7	3.2	nt	nt
Cn1c(NNC(=O)c2cccc3ccccc23)cc(=O)n(C)c1=O	23.4*	-4.0	-7.6	7.6	-36.5	4.3
CC(OC(=O)CN1C(=O)c2ccccc2C1=O)C(=O)NC1CCCCC1C (configuration not stated)	7.9	-1.2	-14.3	5.2	nt	nt
CC(C(=O)OCC(=O)c1cccc([N+](=O)[O-])c1)N1C(=O)C2C3CCC(C3)C2C1=O (configuration not stated)	53.9*	-7.5	10.8	-4.0	16.6	6.3
CC(C(=O)OCC(=O)c1cccc([N+](=O)[O-])c1)N1C(=O)C2C3C=CC(C3)C2C1=O (configuration not stated)	47.6*	-8.9	19.1	-6.8	i	-15.8
COC(=O)CCC/C=C1/SCC(NC(=O)c2ccccc2)C1=O (configuration not stated)	33.2*	-5.6	-15.0	-0.9	-372.1	-48.8
SMILES	MOR-DOR inv ag	OPRM1-OPRD1 ag	HTR5A inv ctr	HTR5A ag ctr	MOR-DOR inv conf	HTR5A inv ctr2
COc1cc(OC)cc(C(=O)NNC(=S)Nc2ccc(S(N)(=O)=O)cc2)c1	34.0*	-7.0	-16.2	3.8	-1.6	-7.4
C[C@@H]1COC(=O)[C@H](NC(=O)OCC2c3ccccc3-c3ccccc32)C/C=C\C[C@@H](CC(=O)N(CCO)Cc2ccccc2)C(=O)N1	18.8	-4.1	13.0	-1.7	nt	nt
O=C(CN1C(=O)C(=O)c2ccccc21)NC1CCCCC1	47.5*	-9.6	12.4	-4.7	47.5*	18.8
Cc1ccccc1OCCN1C(=O)C(=O)c2cccc(C)c21	58.0*	-9.3	-10.4	2.0	-223.8	-55.4
Cc1ccc(N2CC(C(=O)OCC(=O)c3ccc(C)c([N+](=O)[O-])c3)CC2=O)cc1 (configuration not stated)	52.0*	-10.0	19.6	-7.2	14.9	17.4
Cc1ccc(C2N(c3ccc(F)cc3)C(=O)C3CCCN32)cc1 (configuration not stated)	4.2	-0.8	0.5	-0.2	nt	nt
CCCn1c(NCc2ccco2)nc2c1c(=O)n(C)c(=O)n2C	8.8	-2.1	-5.7	2.4	nt	nt
CC(C)CNC(C(=O)Nc1ccc([N+](=O)[O-])cc1Br)c1ccccc1 (configuration not stated)	-20.5	3.3	-5.3	4.0	nt	nt
C=CCSc1cc(C)nc2c(-c3ccc(Cl)cc3)c(C)nn12	28.3*	-5.3	37.6	-0.5	-52.0	-2.5
Cc1cc(C)nc(NNS(=O)(=O)c2ccc(F)c(Cl)c2)n1	44.2*	-8.1	12.2	-4.9	62.3*	-5.2
COc1ccc(C(=O)CNc2ccc(C)cc2C)cc1	32.5*	-6.6	-8.9	3.4	70.3*	1.9
CC(C)c1ccc(OCC(=O)N2CCN(c3ccccn3)CC2)c(Br)c1	-31.2	5.8	0.2	-1.5	nt	nt
CCn1c(Cl)c(C=O)s/c1=N\S(=O)(=O)c1ccccc1	33.5*	-6.3	6.1	-2.2	19.7	16.5
Cc1nc(-n2[nH]c3c(c2=O)CCCC3)[nH]c(=O)c1Cc1ccccc1	37.3*	-6.0	28.3	-5.8	7.5	4.6
COc1ccc(C)cc1NC(=O)CN1CCN(S(=O)(=O)c2ccc(Cl)cc2)CC1	11.2	-2.7	9.7	1.5	nt	nt
COc1ccc(NC(=O)C(c2ccccc2)N(C)C(=O)CNC(C)=O)cc1 (configuration not stated)	5.3	-1.0	-10.7	14.7	nt	nt
CC(C)CCNC(=O)C1CCN(S(=O)(=O)c2ccc3c(c2)CC(C)N3C(=O)C2CCC2)CC1 (configuration not stated)	2.8	-0.5	-10.9	2.8	nt	nt
COc1ccc(NC(=O)CS(=O)c2ccc(F)cc2)cc1 (configuration not stated)	18.8	-3.5	10.7	-1.2	nt	nt
COc1ccc(C(C#N)=C2C=CC(=NO)C=C2)cc1	47.6*	-9.6	-2.0	0.8	-46.7	-34.9
CC(C)(C)OC(=O)C[C@@H]1C/C=C\C[C@H](CC(=O)N(CCO)Cc2ccccc2)C(=O)NC[C@@H](c2ccccc2)OC1=O	56.3*	-12.2	36.3	-10.0	-426.6	-0.9
CSC1=C(C#N)C(c2ccccc2C)C(C#N)=C(N)N1 (configuration not stated)	37.7*	-7.6	6.5	-2.5	28.8	-0.8
CC(C)C(NC(=O)c1ccco1)C(=O)OCC(=O)c1ccccc1 (configuration not stated)	20.1	-3.7	-0.3	1.1	nt	nt
O=C(NC(=S)Nc1ccccc1O)c1cncc(Br)c1	41.2*	-8.3	10.1	-3.9	-99.3	-31.7
